Test results as given in PubChem BioAssay AID1159580 (chemical genetic matrix, 2015).
Several values for one entry are separate records, joined by “and”; a condition that tells them apart may be missing. Equal entries are not always repeated. About 2,000 (36%) of roughly 5,500 compounds were called active. Another 18% or so got no clear call; they are omitted. No stated cut-off is given here; in the data, active means normalized growth mostly below about 0.91 (no sharp cut-off); inconclusive means no clear call, values can overlap the other calls; inactive means mostly above about 0.92. Some of the results follow.

Assay: chemical genetic growth profiling, strain panel (AID 1159580);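 further: tested at 20 µM; growth read once vehicle control cultures reached saturation at 30 °C; 1 = growth at the plate median or of vehicle wells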
Details: S. cerevisiae deletion strains, growth OD

Measured: normalized growth

COc1ccc2c(c1)c(CC(=O)O)c(C)n2C(=O)c1ccc(Cl)cc1
inactive: locus YAL013W, strain DEP1, stronger effect = lower value 1.01 | locus YAL021C, strain ccr4, stronger effect = lower value 0.987 | locus YAL026C, strain drs2, stronger effect = lower value 0.974 | locus YAL030W, strain snc1, stronger effect = lower value 0.988 | locus YAL040C, strain CLN3, stronger effect = lower value 0.997 | locus YBL061C, strain skt5, stronger effect = lower value 0.959 | locus YBR009C, strain hhf1, stronger effect = lower value 0.931 | locus YBR021W, strain FUR4, stronger effect = lower value 1 | locus YBR023C, strain chs3, stronger effect = lower value 0.969 | locus YBR171W, strain sec66, stronger effect = lower value 0.967 | locus YBR229C, strain ROT2, stronger effect = lower value 1 | locus YBR231C, strain swc5, stronger effect = lower value 0.972 | locus YBR279W, strain paf1, stronger effect = lower value 0.988 | locus YCL011C, strain gbp2, stronger effect = lower value 0.921 | locus YCL016C, strain dcc1, stronger effect = lower value 0.919 | locus YCL029C, strain bik1, stronger effect = lower value 0.988 | locus YCL061C, strain MRC1 (second series), stronger effect = lower value 1.01 | locus YCL061C, strain MRC1, stronger effect = lower value 0.96 | locus YCL069W, strain vba3, stronger effect = lower value 0.986 | locus YCR088W, strain abp1, stronger effect = lower value 0.99 | locus YDL005C, strain med2, stronger effect = lower value 0.973 | locus YDL035C, strain GPR1, stronger effect = lower value 1.02 | locus YDL040C, strain nat1, stronger effect = lower value 0.991 | locus YDL074C, strain BRE1, stronger effect = lower value 1.02 | locus YDL101C, strain DUN1, stronger effect = lower value 1.01 | locus YDL185W, strain tfp1, stronger effect = lower value 0.973 | locus YDL192W, strain arf1, stronger effect = lower value 0.998 | locus YDR001C, strain nth1, stronger effect = lower value 0.978 | locus YDR069C, strain doa4, stronger effect = lower value 1.01 | locus YDR101C, strain arx1, stronger effect = lower value 1.02 | locus YDR137W, strain rgp1, stronger effect = lower value 0.95 | locus YDR159W, strain sac3, stronger effect = lower value 1.01 | locus YDR162C, strain NBP2, stronger effect = lower value 0.995 | locus YDR195W, strain ref2 1.02 | locus YDR297W, strain sur2, stronger effect = lower value 1.01 | locus YDR318W, strain mcm21, stronger effect = lower value 0.979 | locus YDR334W, strain swr1, stronger effect = lower value 0.981 | locus YDR335W, strain msn5, stronger effect = lower value 0.991 | locus YDR363W, strain ESC2, stronger effect = lower value 0.996 | locus YDR388W, stronger effect = lower value 0.982 | locus YDR392W, strain spt3, stronger effect = lower value 0.885 | locus YDR502C, strain sam2, stronger effect = lower value 0.981 | locus YEL003W, strain gim4, stronger effect = lower value 1 | locus YEL037C, strain rad23, stronger effect = lower value 0.961 | locus YEL061C, strain CIN8 (second series), stronger effect = lower value 0.979 | locus YEL061C, strain CIN8, stronger effect = lower value 1 | locus YER002W, strain NOP16, stronger effect = lower value 1.02 | locus YER015W, strain faa2, stronger effect = lower value 0.976 | locus YER016W, strain bim1, stronger effect = lower value 0.989 | locus YER110C, stronger effect = lower value 0.986 | locus YER111C, strain swi4, stronger effect = lower value 0.98 | locus YER155C, strain BEM2 (second series), stronger effect = lower value 0.874 | locus YER155C, strain BEM2, stronger effect = lower value 0.989 | locus YER167W, strain BCK2, stronger effect = lower value 0.995 | locus YFR010W, strain ubp6, stronger effect = lower value 0.975 | locus YGL078C, strain dbp3, stronger effect = lower value 0.978 | locus YGL086W, strain mad1, stronger effect = lower value 0.995 | locus YGL167C, strain pmr1, stronger effect = lower value 0.983 | locus YGL173C, strain kem1, stronger effect = lower value 0.985 | locus YGL227W, strain vid30, stronger effect = lower value 0.976 | locus YGL240W, strain doc1, stronger effect = lower value 1.01 | locus YGL248W, strain PDE1, stronger effect = lower value 1.01 | locus YGL253W, strain hxk2, stronger effect = lower value 0.993 | locus YGR135W, strain pre9, stronger effect = lower value 0.963 | locus YGR252W, strain gcn5, stronger effect = lower value 0.94 | locus YHR013C, strain ard1, stronger effect = lower value 0.968 | locus YHR027C, strain rpn1, stronger effect = lower value 0.981 | locus YHR030C, strain SLT2, stronger effect = lower value 1.01 and 0.952 | locus YHR079C, strain IRE1 (second series), stronger effect = lower value 0.987 | locus YHR079C, strain IRE1, stronger effect = lower value 0.96 | locus YHR094C, strain hxt1, stronger effect = lower value 0.975 | locus YHR129C, strain ARP1, stronger effect = lower value 1.01 | locus YHR142W, strain chs7, stronger effect = lower value 0.912 | locus YHR200W, strain rpn10, stronger effect = lower value 0.99 | locus YIL066C, strain RNR3, stronger effect = lower value 1 | locus YIL073C, strain SPO22, stronger effect = lower value 0.987 | locus YIL125W, strain kgd1, stronger effect = lower value 0.945 | locus YIR030C, strain dcg1, stronger effect = lower value 0.986 | locus YJL092W, strain hpr5, stronger effect = lower value 0.92 | locus YJL095W, strain BCK1 (second series), stronger effect = lower value 0.996 | locus YJL095W, strain BCK1, stronger effect = lower value 1 and 0.969 | locus YJL115W, strain asf1, stronger effect = lower value 0.969 | locus YJL129C, strain trk1, stronger effect = lower value 0.909 | locus YJL134W, strain LCB3, stronger effect = lower value 0.997 | locus YJL154C, strain vps35, stronger effect = lower value 0.989 | locus YJL164C, strain tpk1, stronger effect = lower value 0.976 | locus YJL166W, strain qcr8, stronger effect = lower value 0.977 | locus YJL168C, strain set2, stronger effect = lower value 0.979 | locus YJL187C, strain SWE1 (second series), stronger effect = lower value 1 | locus YJL187C, strain SWE1, stronger effect = lower value 0.991 | locus YJR043C, strain POL32, stronger effect = lower value 1.02 | locus YJR066W, strain TOR1, stronger effect = lower value 0.911
